According to the supplement of paper PMC6555819:

Legend:
Assay in all cases: PBM binding z-score (relative to random genomic background probes); higher = stronger binding; sequences stand for … in GC…GCGATTGACAGCGTAGAATGAAGG
[1] = test system: FXR:RXRa (NR concentration 270 nM, RXRa partner concentration 90 nM)
Procedure, shortened: (§1)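 Ligand-free nuclear receptor dimers were bound for 1 h to custom Agilent 4×180K protein-binding microarrays. Detection used antibodies against each partner (one per run). Binding z-scores rest on regression-normalized fluorescence, with random background probes as the reference.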

[2] = test system: LXRa:RXRa (NR concentration 270 nM, RXRa partner concentration 90 nM)
Procedure, shortened: as §1

[3] = test system: LXRa homodimer (NR concentration 270 nM)
Procedure, shortened: as §1

[4] = test system: LXRb:RXRa (NR concentration 270 nM, RXRa partner concentration 90 nM)
Procedure, shortened: as §1

[5] = test system: LXRb homodimer (NR concentration 270 nM)
Procedure, shortened: as §1

[6] = test system: PPARa:RXRa (NR concentration 270 nM, RXRa partner concentration 90 nM)
Procedure, shortened: as §1

[7] = test system: PPARg:RXRa (NR concentration 180 nM, RXRa partner concentration 90 nM)
Procedure, shortened: as §1

[8] = test system: PPARg:RXRa 270nM:90nM, anti-RXR (NR concentration 270 nM, RXRa partner concentration 90 nM)
Procedure, shortened: as §1

[9] = test system: PPARg:RXRa 30nM:10nM, anti-RXR (NR concentration 30 nM, RXRa partner concentration 10 nM)
Procedure, shortened: as §1

[10] = test system: PPARg:RXRa 90nM:30nM, anti-RXR (NR concentration 90 nM, RXRa partner concentration 30 nM)
Procedure, shortened: as §1

[11] = test system: PPARg:RXRa DBDmut IVT, anti-RXR (DBD mutation: RXRa K156A/R161A, NR concentration 270 nM, RXRa partner concentration 90 nM)
Procedure, shortened: as §1

[12] = test system: PPARg:RXRa IVT, anti-PPARg (NR concentration 270 nM, RXRa partner concentration 90 nM)
Procedure, shortened: as §1

[13] = test system: PPARg DBDmut:RXRa IVT, anti-PPARg (DBD mutation: PPARg1 K132A/R137A, NR concentration 270 nM, RXRa partner concentration 90 nM)
Procedure, shortened: as §1

[14] = test system: PPARg DBDmut IVT, anti-PPARg (DBD mutation: PPARg1 K132A/R137A, NR concentration 270 nM)
Procedure, shortened: as §1

[15] = test system: PPARg homodimer (NR concentration 180 nM)
Procedure, shortened: as §1

[16] = test system: PXR:RXRa (NR concentration 270 nM, RXRa partner concentration 90 nM)
Procedure, shortened: as §1

[17] = test system: PXR homodimer (NR concentration 270 nM)
Procedure, shortened: as §1

[18] = test system: RARa:RXR (NR concentration 270 nM, RXRa partner concentration 90 nM)
Procedure, shortened: as §1

[19] = test system: RARa homodimer (NR concentration 270 nM)
Procedure, shortened: as §1

[20] = test system: RARb:RXRa (NR concentration 270 nM, RXRa partner concentration 90 nM)
Procedure, shortened: as §1

Sequence	PBM binding z-score [1]	PBM binding z-score [2]	PBM binding z-score [3]	PBM binding z-score [4]	PBM binding z-score [5]	PBM binding z-score [6]	PBM binding z-score [7]	PBM binding z-score [8]	PBM binding z-score [9]	PBM binding z-score [10]	PBM binding z-score [11]	PBM binding z-score [12]	PBM binding z-score [13]	PBM binding z-score [14]	PBM binding z-score [15]	PBM binding z-score [16]	PBM binding z-score [17]	PBM binding z-score [18]	PBM binding z-score [19]	PBM binding z-score [20]
CCTACTGGGCCGAAAAGGTCATTGATGCCGATAA	3.42	4.38	2.91	3.93	0.134	4.47	1.7	3.34	0.611	2.39	0.922	2.21	-1.07	-1.05	1.68	4.56	1.74	4.84	0.458	3.77
CCGACTGGGGCATAAGGATACCATAAGCCAGCCC	-0.174	-0.373	-0.612	-0.813	-1.53	-0.0359	1.29	1.46	0.0303	0.707	2.56	1.93	-0.873	-1.29	-0.477	-0.797	-0.877	-0.463	0.0261	0.0537
TTACCAAGGTGAAGGTCCTTGATCCCTCTGTAGA	0.794	0.644	-0.31	1.04	-0.95	1.87	1.33	2.39	0.878	2.03	1.64	2.67	-0.58	-0.0809	-0.00432	0.544	-0.323	1.01	-0.146	1.75
CCAACTAGGTCAGAACAGGACAGTGAAGGATGAT	1.3	1.41	0.28	0.911	0.446	2.61	4.46	3.56	1.37	2.8	6.64	6.66	2.08	1.17	1.73	1.13	0.914	2.07	1.58	2.98
CTCGTAAGGTCGTGCTCAGGTGAGTATACCAAAC	3.16	2.44	-0.206	1.97	0.357	3.48	0.721	1.85	0.398	1.07	0.319	1.17	0.192	0.162	1.03	2.23	-0.00148	3.61	-0.224	2.83
CTCGAAAGGTCGGTTGATGTGAGTATACGGATAA	1.88	1.52	-0.145	1.45	0.455	2.31	0.418	0.917	0.204	0.223	0.122	0.641	0.802	0.00433	1.37	1.07	0.216	1.41	0.252	2.86
TAGCCTAGGTCATGCAGGCCAGTATAGTGTCGGC	3.92	2.91	0.151	1.7	-0.186	3.38	2.19	2.37	0.209	1.34	1.84	2.9	0.61	0.0782	1.52	1.77	-0.409	2.37	-0.161	3.66
GCAGACAGGTGAGACGCAGGTAACTCAGGGTGGC	-0.153	-0.129	-0.774	-0.355	-1.18	0.164	0.374	-0.0915	-0.758	-0.532	0.0725	0.0836	-0.435	-0.858	-0.513	-0.282	-0.385	0.154	-0.0204	0.422
TATACAGGGTCATAGGCCAGAGTACGAATGTCGA	6.89	6	1.98	4.45	1.7	5.81	7.21	6.45	3.76	5.8	2.32	4.47	2.52	2.28	2.09	4	0.517	5.18	1.43	4.25
ACTAGAAGGCCAAGTTTGGGTCACTCAAACAAAG	0.681	0.517	-0.0475	0.902	-0.474	1.52	0.293	0.723	-0.386	0.134	0.0334	1.25	-0.516	-0.287	0.742	1.2	-0.219	2.15	-0.267	2.71
TCTTGTAGATAAGCAGGTTAAGAAAGCTGGCCAA	0.562	0.358	-0.156	-0.00905	-0.669	0.533	-0.481	1.19	2.41	1.65	1.32	0.184	0.000724	-0.186	0.0505	0.206	-0.278	0.402	0.154	0.0488
TCATATAGGTAATACAGGTGAAGGTCGGCATCTA	1.22	1.34	0.87	1.02	0.522	2.28	1.83	3.03	4.02	3.78	4.61	3.61	1.2	1.45	1.83	1.16	0.89	1.69	2.17	1.22
GGAACCAGGGCAAGTTGATAGCAGAGTTTGATGG	1.5	0.969	0.225	0.866	0.488	1.54	1.17	0.853	-0.119	0.257	4.63	3.75	0.246	1.22	1.02	0.554	0.742	0.217	0.68	2.26
AGTCAAAGTTCACTAGGGAACGTAAGATTCAGCT	5.18	5.47	2.42	3.27	0.67	4.19	6.45	6.13	3.52	5.22	0.937	3.63	0.753	0.755	2.24	3.94	2.56	2.71	0.63	4.57
GGAACGAGGGCAAAATTGATAGCATCTGTCGACG	0.343	0.168	-0.325	0.129	-0.58	1.03	1.22	1.52	0.191	0.732	3.25	2.12	0.369	-0.0358	0.19	0.226	-0.165	0.355	-0.196	1.57
CCTCCTGGGCCAAAAAGGTCATTGATGCCGATAA	3.19	3.89	2.81	4.12	0.202	4.47	0.997	2.63	0.448	1.63	-0.0525	1.53	-0.96	-0.947	2.51	4.62	2.5	4.44	0.621	3.9
TAGCCTAGGTCACTGGGCCAGTATAGTACGCATC	3.22	2.31	-0.331	1.92	-0.779	4	5.05	4.62	1.68	3.41	3.48	5.27	1.2	0.865	0.976	1.32	-0.648	1.93	-0.15	3.91
ACTATTAGTTGAGACGAGGGCATCCGATAGGTTG	0.433	-0.0452	0.0875	-0.216	0.112	0.0329	0.689	-0.118	0.0451	0.0642	0.0561	-0.111	1.09	0.274	-0.612	1.7	0.926	0.817	0.577	0.742
CCTTACCGGTCACTCCAGGTTATAGCATCGGAGT	2.6	6.15	4.71	2.67	1.65	1.3	0.603	0.901	0.0814	0.653	1.13	1.44	-0.00194	-0.042	1.6	1.94	1.24	1.37	1.2	2.9
ATAGAAAGGTCGAGGTGAGTATAGAGAAAGGGAA	4.25	3.22	0.369	2.75	0.952	4.36	3.26	3.43	1.67	2.2	0.449	1.99	1.74	0.872	2.34	2.55	0.613	3.6	1.71	4
CGAACTAGGTCATCCATGACAGTGAATACATTGA	3.96	2.2	0.578	2.07	0.325	5.09	7.88	6.33	4.18	5.8	8.18	8.57	4.46	1.2	1.67	1.53	0.0131	2.26	0.371	3.98
CCTACTGGGCCACCAGGTCATTGATATCAACGTT	1.25	1.07	0.943	1.56	-0.0133	3.16	4.32	4.3	1.41	3.26	4.8	6.19	-0.327	-0.298	1.02	1.73	0.656	1.75	0.342	1.98
TCTATTAGTTGATTAGGGCATCCGAAACAGCGGA	0.685	0.731	0.192	0.397	0.553	0.769	0.185	1.91	3.47	2.78	2.14	1.16	0.865	0.919	1.28	0.607	0.652	0.754	1.52	0.788
CCGAGTGGGTTATGGGGCATTCAGGCAACGGTGA	0.128	0.155	-0.051	0.764	-0.129	1.74	2.61	3.77	1.55	3.82	1.23	2.29	-0.951	-0.669	0.384	-0.309	0.21	0.0956	0.0265	0.461
TGTCAAAGTTTAAAGGTAACGTAAGTATCCACAC	1.49	1.72	0.175	1.29	-0.187	2.79	4.23	4.3	1.98	3.41	-0.319	2.73	0.942	1.54	0.899	1.7	0.39	2.12	0.576	2.46
CGTCCAAGGTCAATGCTAGGACAGTGAAAGCATT	6.19	4.43	0.325	3.53	0.27	5.19	3.96	4.09	1.22	2.76	3.02	3.24	-0.452	-0.465	1.7	3.22	0.241	3.44	-0.11	4.96
CGAACTAGGTCATTGACAGGAGAGTGAATAGTAA	4.67	2.65	0.0352	1.64	-0.158	4.89	7.41	6.44	3.96	5.77	7.92	8.28	2.36	3.6	1.32	1.04	0.0101	1.99	0.473	3.65
TCTAGTTGGTCACGGAGGTCACAGACGACGGGTA	3.38	3.46	1.88	3.32	0.321	4.34	3.91	4.32	3.41	3.8	2.62	4.51	0.854	1.64	3.09	4.61	0.763	4.83	1.36	3.96
TTACCAAGGCGAGCTGAGGTCGTTGATCCAACTC	0.487	0.298	-0.362	0.482	-0.87	0.95	-0.35	0.0213	-0.31	0.219	0.105	-0.00723	-0.484	-0.938	-0.375	1.71	0.0318	1.57	-0.628	0.286
